NOD2 RIPK2 PPI = NOD2-RIPK2 binding disruptors in cells, primary screen, fluorescence, CHO cells, BLA complementation; AID 624267, 2012; CCF4 ratio; inhibition, % at 4.98 µM; 360,000 compounds, 0.38% hits; Receptor-interacting serine/threonine-protein kinase 2 (Homo sapiens), O43353; in the data active means inhibition above about 21%;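 further: 0% = vehicle only and 100% = reference blocker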
TLR4-MyD88 BLA = inhibitors of TLR4-MyD88 association in cells, primary screen, cell-based, HeLa CL3-4, BLA complementation, FRET ratio | HeLa CL3-4 TLR4/MyD88 BLA complementation | inhibition, % at 8.4 µM | 200,000 compounds, 0.18% hits | AID 861, 2007; in the data active means inhibition above about 25%;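 further: 0% = vehicle and 100% = reference inhibitor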
Target sequence (O00206 whole entry, looked up): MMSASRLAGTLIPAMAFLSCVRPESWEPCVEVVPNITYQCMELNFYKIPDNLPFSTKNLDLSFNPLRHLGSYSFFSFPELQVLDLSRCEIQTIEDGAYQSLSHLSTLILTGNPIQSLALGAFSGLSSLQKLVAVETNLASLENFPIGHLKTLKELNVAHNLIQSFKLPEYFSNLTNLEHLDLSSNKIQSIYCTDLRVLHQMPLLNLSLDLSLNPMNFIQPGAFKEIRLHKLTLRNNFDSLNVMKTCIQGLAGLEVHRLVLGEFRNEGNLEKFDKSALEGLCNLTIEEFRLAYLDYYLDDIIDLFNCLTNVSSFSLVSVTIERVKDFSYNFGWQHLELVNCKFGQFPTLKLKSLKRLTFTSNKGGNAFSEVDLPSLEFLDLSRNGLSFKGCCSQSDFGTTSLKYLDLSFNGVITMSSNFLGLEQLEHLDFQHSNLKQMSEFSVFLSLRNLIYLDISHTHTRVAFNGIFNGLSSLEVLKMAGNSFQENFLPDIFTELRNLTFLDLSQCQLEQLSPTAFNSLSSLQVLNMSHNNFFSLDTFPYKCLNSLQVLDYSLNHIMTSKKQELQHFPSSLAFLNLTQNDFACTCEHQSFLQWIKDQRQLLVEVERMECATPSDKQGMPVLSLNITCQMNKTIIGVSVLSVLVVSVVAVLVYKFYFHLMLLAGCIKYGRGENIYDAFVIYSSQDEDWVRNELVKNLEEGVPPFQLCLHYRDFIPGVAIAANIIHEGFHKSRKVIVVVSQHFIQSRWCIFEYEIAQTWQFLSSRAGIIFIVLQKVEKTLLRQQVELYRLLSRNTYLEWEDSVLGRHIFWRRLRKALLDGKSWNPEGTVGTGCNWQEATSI
Target sequence (Q99836 whole entry, looked up): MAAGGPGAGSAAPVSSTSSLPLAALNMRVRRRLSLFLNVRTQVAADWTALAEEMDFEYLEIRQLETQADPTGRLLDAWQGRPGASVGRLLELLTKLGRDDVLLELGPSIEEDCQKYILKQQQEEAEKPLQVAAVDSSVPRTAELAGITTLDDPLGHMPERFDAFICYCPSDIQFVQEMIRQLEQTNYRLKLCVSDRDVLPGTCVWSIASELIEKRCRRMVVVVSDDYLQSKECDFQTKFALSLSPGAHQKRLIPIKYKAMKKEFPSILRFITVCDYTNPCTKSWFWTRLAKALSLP
TLR9-MyD88 block = inhibitors of TLR9-MyD88 association in cells, primary screen, cell-based, CHO, BLA complementation, fluorescence; CCF4 FRET ratio; inhibition, % at 4.98 µM; 340,000 compounds, 0.21% hits;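 active means inhibition above the mean over all tested compounds plus 3 SD, cut at about 21% in these data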;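 further: 0% = DMSO only wells and 100% = clavulanate BLA inhibitor control wells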
HSF1 inh = HSF1 inhibitors in luciferase reporter cells, primary screen, cell-based, NIH3T3, luminescence. NIH3T3-HGL HSE-luciferase, MG132-induced, luminescence 8 h; stronger effect = lower value. activity change, negative = inhibition, % at 7.5 µM (by protocol). 300,000 compounds, 0.77% hits. AID 2098, 2009;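 active means more than half of replicate wells show activity change below -50%, luminescence cut by over half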;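 further: luciferase reports HSF-1 transcriptional activity via heat shock element; 0% = median of DMSO wells and -100% = zero luminescence signal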
HSF-1 act = HSF-1 activators, primary screen, NIH3T3-HGL cells, MG132 stress, luminescence, single point | NIH3T3-HGL HSF-1 luciferase reporter, 8 h; 100% = twice DMSO control signal | activation, % at 9 µM | 300,000 compounds, 1.7% hits | AID 504408, 2011;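 active means mean replicate activation of at least 50% with a set share of replicates each reaching 50%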;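 further: 0% = median of the neutral control wells and 100% = twice that signal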
An asterisk follows results filed as active. The list is not random: actives were taken first. Their share in the collection is about 2.4%.

For COc1ccc(OC(C)C(=O)NC(C)c2ccccc2)cc1 (stereo not drawn) the results were NOD2 RIPK2 PPI 1, TLR9-MyD88 block -3, HSF1 inh 9 and HSF-1 act 4.
For O=C(/C=C/c1ccncc1)c1ccc(NC(=O)c2ccccc2F)cc1 the results were NOD2 RIPK2 PPI 64*, TLR4-MyD88 BLA 9 and TLR9-MyD88 block 25*.
For CC(C)CN(C(=O)c1cccs1)C1CCS(=O)(=O)C1 (stereo not drawn) the results were NOD2 RIPK2 PPI 6, TLR9-MyD88 block -4, HSF1 inh 19 and HSF-1 act 62*.
CCOC(=O)c1c(-c2ccccc2)c[nH]c1C was read as NOD2 RIPK2 PPI -10 and TLR9-MyD88 block -3.
Cc1cc(C(=O)NNC(=O)Cc2ccc(Cl)c(Cl)c2)c(C)o1 was read as NOD2 RIPK2 PPI 7 and TLR9-MyD88 block -5.
NS(=O)(=O)c1cccc(NC(=O)CC23CC4CC(C2)CC(CC(=O)Nc2cccc(S(N)(=O)=O)c2)(C4)C3)c1 was read as NOD2 RIPK2 PPI 0, TLR9-MyD88 block 1, HSF1 inh -3 and HSF-1 act 12.
NC(=O)c1ccc[n+](CC(=O)OCCC23CC4CC(CC(C4)C2)C3)c1 was read as NOD2 RIPK2 PPI -3, TLR4-MyD88 BLA 4, TLR9-MyD88 block -6, HSF1 inh -70* and HSF-1 act -76.
For O=C(O)c1ccc(N=Cc2c(O)ccc3ccccc23)cc1 the results were NOD2 RIPK2 PPI 13, TLR9-MyD88 block 1, HSF1 inh -10 and HSF-1 act -15.
Screening CC1CCN(S(=O)(=O)c2cccc(C(=O)Nc3nncs3)c2)CC1 returned NOD2 RIPK2 PPI 0, TLR9-MyD88 block 7, HSF1 inh -2 and HSF-1 act 7.
CCOC(=O)c1c(N)sc2c(O)c(Br)ccc12 was read as NOD2 RIPK2 PPI -5, TLR4-MyD88 BLA 2, TLR9-MyD88 block -2, HSF1 inh -94* and HSF-1 act -95.
For O=C(Oc1ccc2c(c1)OCO2)c1cc2c(s1)CCC2 the results were NOD2 RIPK2 PPI 6, TLR4-MyD88 BLA 5, TLR9-MyD88 block 15, HSF1 inh 33 and HSF-1 act 81*.
`COc1ccc(NC(=O)COc2ccc(-c3nn(C)c(=O)c4ccccc34)cc2)cc1` gave NOD2 RIPK2 PPI -8, TLR4-MyD88 BLA 1, TLR9-MyD88 block -13, HSF1 inh -83* and HSF-1 act -86.
O=C(c1ccco1)N1CCN(c2ccc(Cl)cc2)CC1 was read as NOD2 RIPK2 PPI 1, TLR4-MyD88 BLA -4, TLR9-MyD88 block 0, HSF1 inh 24 and HSF-1 act 70*.
Screening CN(C)S(=O)(=O)c1ccc(-c2csnn2)s1 returned NOD2 RIPK2 PPI 2, TLR4-MyD88 BLA 14, TLR9-MyD88 block -7, HSF1 inh -86* and HSF-1 act -89.
For CC(C)(C)C(=O)Nc1ccc(-c2cc3cc(Cl)ccc3o2)cc1 the results were NOD2 RIPK2 PPI 11, TLR9-MyD88 block -6, HSF1 inh -54* and HSF-1 act -61.
`O=[N+]([O-])c1ccc(N2CCOCC2)cc1NCc1ccccc1` gave NOD2 RIPK2 PPI -6, TLR4-MyD88 BLA -2 and TLR9-MyD88 block 1.
CC(C)C(NS(=O)(=O)c1ccccc1F)C(=O)OCC(=O)NCc1ccco1 (stereo not drawn) was read as NOD2 RIPK2 PPI 0 and TLR9-MyD88 block 1.
For CC(=O)Nc1cccc(C(=O)N/N=C/c2cccnc2)c1 the results were NOD2 RIPK2 PPI 0, TLR4-MyD88 BLA 5, TLR9-MyD88 block 3, HSF1 inh -2 and HSF-1 act -1.
`CNC(=O)NC(=O)CSc1ccc(S(=O)(=O)N(C)C2CCCCC2)cn1` gave NOD2 RIPK2 PPI -7 and TLR9-MyD88 block 3.
For COc1ccc(NC(=O)C[C@H]2C(=O)N(c3ccccc3)C[C@@H]2CSC)cc1 the results were NOD2 RIPK2 PPI 4 and TLR9-MyD88 block -2.
Screening CC(C)(C)c1cc(C(c2cccnc2)N2CCN(CCO)CC2)cc(C(C)(C)C)c1O (stereo not drawn) returned NOD2 RIPK2 PPI 8, TLR4-MyD88 BLA 8, TLR9-MyD88 block 7, HSF1 inh 63 and HSF-1 act 76*.
For CCOc1ccc(-n2c(=S)sc3c(=O)[nH]c(SCC(=O)NC(C)CC)nc32)cc1 (stereo not drawn) the results were NOD2 RIPK2 PPI -1, TLR4-MyD88 BLA -3, TLR9-MyD88 block -8, HSF1 inh 42 and HSF-1 act 72*.
Cc1ccc(S(=O)(=O)N(C)C)cc1NC(=S)N(C)C1CCN(C)CC1 was read as NOD2 RIPK2 PPI -3, TLR9-MyD88 block -16, HSF1 inh 6 and HSF-1 act 55*.
For COc1ccc(CCNC(=O)[C@H](CC(C)C)NC(=O)N2CCn3c2nc2ccccc23)cc1OC the results were NOD2 RIPK2 PPI 0, TLR9-MyD88 block -7, HSF1 inh 27 and HSF-1 act 56*.
`Nc1cc(OC(=O)c2ccco2)nn1S(=O)(=O)c1ccc(F)cc1` gave NOD2 RIPK2 PPI -2, TLR4-MyD88 BLA 11, TLR9-MyD88 block -6, HSF1 inh 2 and HSF-1 act 8.
For COc1ccc(C2CC(=O)C3=C(C2)Nc2ncnn2C3c2ccccc2)cc1 (stereo not drawn) the results were NOD2 RIPK2 PPI -10, TLR4-MyD88 BLA 20, TLR9-MyD88 block -4, HSF1 inh 40 and HSF-1 act 81*.
`CCOC(=O)c1c(NC(N)=O)sc(C)c1C` gave NOD2 RIPK2 PPI 4, TLR4-MyD88 BLA 4, TLR9-MyD88 block -6, HSF1 inh -4 and HSF-1 act -9.
For O=C(O)Cn1nnc(COc2ccccc2)n1 the results were NOD2 RIPK2 PPI -3, TLR9-MyD88 block -3, HSF1 inh -5 and HSF-1 act 18.
`O=C(NC1CCCC1)C(c1ccncc1)N(Cc1ccco1)C(=O)c1ccc(-c2ccccc2)[nH]1` (stereo not drawn) gave NOD2 RIPK2 PPI -12, TLR4-MyD88 BLA 4, TLR9-MyD88 block 10, HSF1 inh 114 and HSF-1 act 122*.
`CC(=O)c1cccc(Nc2c3c(nc4ccccc24)CCC3)c1` gave NOD2 RIPK2 PPI 12, TLR9-MyD88 block 6, HSF1 inh -3 and HSF-1 act -4.
`Oc1ccc(C2C[C@H]3CC[C@@H]2C3)cc1O` (stereo partly drawn) gave NOD2 RIPK2 PPI 0, TLR9-MyD88 block 11, HSF1 inh 80 and HSF-1 act 90*.
`Cc1cccc(C(=O)OCCN2CCOCC2)c1` gave NOD2 RIPK2 PPI -3, TLR9-MyD88 block -7, HSF1 inh -1 and HSF-1 act -7.
For CCOc1cc(-c2c(C#N)c(N)nc3c2CCc2ccccc2-3)ccc1O the results were NOD2 RIPK2 PPI -12, TLR4-MyD88 BLA -5, TLR9-MyD88 block -16, HSF1 inh 15 and HSF-1 act 35.

From PubChem
